Source: PubChem (National Center for Advancing Translational Sciences (NCATS))
An excerpt weighted towards active compounds, which were near 18% of everything screened.
TDP1 cell CPT: DT40-hTDP1 cell growth loss with CPT; chicken DT40 Tdp1-/-;hTDP1 cells + 20 nM CPT, ATP luminescence, 48 h; Potency, µM (doses to about 46.2 µM), for inactives: top-dose activity change, negative = growth inhibition, most hits filed as inhibitors; 12% of 420,000 active; AID 686979; further: potency means the concentration at half of the fitted maximal effect; nearly all actives have a fitted effect of over 55% in size
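Chicken DT40 Tdp1-/- cells complemented with human TDP1, 400 cells/well, exposed to compounds plus 20 nM camptothecin for at least 48 h at 37 C; viability read as ATP content by CellTiter-Glo luminescence.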
DT40 TDP1 no CPT: qHTS for Inhibitors of human tyrosyl-DNA phosphodiesterase 1 (TDP1): qHTS in cells in absence of CPT. AID 686978, 2013. DT40 Tdp1-/- hTDP1 cells, no CPT, ATP luminescence, 48 h. 15% of 420,000 active. Potency, µM (doses to about 46.2 µM), for inactives: top-dose activity change, negative = growth inhibition, hits mostly inhibitors; further: potency means the concentration at half of the fitted maximal effect; nearly all actives have a fitted effect of over 55% in size
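Chicken DT40 Tdp1-/- cells complemented with human TDP1, screened without camptothecin (DMSO vehicle only), 400 cells/well. Compounds pin-transferred, cells incubated at 37 °C for at least 48 hr. Growth read as ATP-dependent luminescence (CellTiter-Glo, 30 min at RT).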
IL-1B inflam inh: blocks inflammasome-driven IL-1 beta release; activity change, % at 57.5 µM; AID 743279; 4.7% of 360,000 active; THP-1 LPS/ATP IL-1B secretion, AlphaLISA, 16 h; stronger effect = lower value; in the data active means activity change below about -50%; inconclusive means mostly about -30% to -49%
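THP-1 cells pretreated 1 hr with compounds (up to 57.5 uM final), then stimulated with LPS (250 ng/mL final) plus ATP (1.25 mM final); secreted IL-1B measured by AlphaLISA after 16 hr, decreased signal indicating inhibition.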
RORgamma inh: inhibitors of mouse ROR gamma transcriptional activity. P51450. Drosophila S2 Gal4-RORgamma UAS-luciferase reporter, 20 h. Potency, µM (top dose mostly 53.6 µM), for inactives: top-dose activity change, negative = inhibition, hits mostly inhibitors. 5.4% of 310,000 active. AID 2551; further: potency means the concentration at half of the fitted maximal effect; nearly all actives have a fitted effect of over 60% in size
Target sequence (P51450 whole entry, looked up, the tested form may be a part): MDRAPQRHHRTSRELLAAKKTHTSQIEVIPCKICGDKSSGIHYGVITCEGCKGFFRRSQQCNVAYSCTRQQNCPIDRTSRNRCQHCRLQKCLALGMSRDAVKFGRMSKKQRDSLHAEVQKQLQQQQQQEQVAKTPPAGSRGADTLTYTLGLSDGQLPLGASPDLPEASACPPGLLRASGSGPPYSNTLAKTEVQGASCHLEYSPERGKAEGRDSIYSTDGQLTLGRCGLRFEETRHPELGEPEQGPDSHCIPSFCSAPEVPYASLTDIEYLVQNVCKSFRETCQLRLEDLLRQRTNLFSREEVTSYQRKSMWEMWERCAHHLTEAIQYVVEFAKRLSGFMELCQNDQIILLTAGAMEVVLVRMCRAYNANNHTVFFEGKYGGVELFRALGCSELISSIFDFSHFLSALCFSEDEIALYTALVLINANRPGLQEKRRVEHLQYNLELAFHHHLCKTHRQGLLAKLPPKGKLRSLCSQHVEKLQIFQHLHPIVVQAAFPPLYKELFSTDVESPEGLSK
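In this cell-based reporter format, copper sulfate (700 uM final) drives Gal4–ROR gamma fusion expression from a metallothionein promoter in Drosophila Schneider cells; compounds preincubated 1 hr, reporter read after 20 hr at ambient temperature.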
Gal4-VP16 FLuc: inhibits Gal4-VP16 luciferase reporter, ROR gamma counter-screen; Drosophila S2 Gal4-VP16 UAS-luciferase, luminescence, 20 h; 3.5% of 310,000 active; Potency, µM (top dose mostly 53.6 µM), for inactives: top-dose activity, negative = inhibition, hits mostly inhibitors;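 further: Gal4-VP16 expression switched on by copper sulfate through the metallothionein promoter; potency means the concentration at half of the fitted maximal effect; nearly all actives have a fitted effect of over 50% in size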
LDHA block: LDHA (human) enzyme inhibition; 0.15% of 480,000 active; P00338; activity change, % (values are at about 110 or 230 µM); AID 1347041; purified LDHA, NADH/diaphorase-resazurin fluorescence; stronger effect = lower value; in the data active means activity change below about -30%; inconclusive means mostly about -25% to -30%;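 further: plate controls were DMSO wells for no effect and wells without enzyme for full effect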
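Human LDH5 at 2 nM final in Tris HCl pH 7.4 with 0.06 mM NADH and 0.2 mM pyruvate, reacted 5 minutes at room temperature. Remaining NADH coupled via diaphorase/resazurin; resorufin fluorescence read at 0 and 20 minutes, normalized to enzyme-free and DMSO wells.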
Numbers without * were called inactive; ? = inconclusive; nt = not tested or not shown. Unless noted, the call rests on the fitted dose curve; in most records, active means well fitted curve in the direction sought with a large enough effect; inconclusive means small, poorly fitted or top-dose-only effect, or another doubt; inactive means no such curve, though single readings can be large; an effect the other way counts as inactive or inconclusive. Unless noted, on the % scale 0 is the no-effect control and ±100 the full control effect.

SMILES	TDP1 cell CPT	DT40 TDP1 no CPT	IL-1B inflam inh	RORgamma inh	Gal4-VP16 FLuc	LDHA block
C[C@@H]1CC[C@]2(C(=O)O[C@@H]3O[C@H](CO)[C@@H](O)[C@H](O)[C@H]3O)CC[C@]3(C)C(=CCC4[C@@]5(C)CC[C@H](O[C@@H]6OC[C@H](O)[C@H](O[C@@H]7O[C@H](CO)[C@@H](O)[C@H](O)[C@H]7O)[C@H]6O)C(C)(C)C5CC[C@]43C)C2[C@]1(C)O (stereo partly specified)	-12.8%	4.7%	9.1	nt	nt	-2.2
COc1ccc(Cl)cc1-n1nnc(C(=O)Nc2ccc3c(c2)C(=O)OC3)c1C	nt	nt	nt	nt	nt	-10.5
Cc1ccc2c(=O)cc(C(=O)NCc3ccc4c(c3)OCO4)oc2c1C	nt	nt	nt	nt	nt	7.1
CCOc1cc(/C=N/NC(N)=O)ccc1OCC(=O)Nc1ccc(C)c(C)c1	20.6µM*	23.1µM*	-15.3	-2.6%	-5.2%	-1.7
Cc1ccc(C(=O)N/N=C/c2ccc(-c3cccc(C(F)(F)F)c3)o2)cn1	2.91µM*	2.59µM*	2.7	3.55µM*	10µM*	-4.7
CCN(C(=O)Cn1nc(C)n2c(cc3cc(C)ccc32)c1=O)c1ccccc1	?	?	-51.3*	11.5%	0.2%	0.1
Nc1nccnc1C(=O)NCC(c1ccccc1)c1ccccc1	nt	nt	nt	nt	nt	7.9
CCC1=NN2C(=N)/C(=C\c3ccc(OCCOc4ccc(NC(C)=O)cc4)cc3)C(=O)N=C2S1	9.4%	-6.4%	1.6	-6.8%	5.7%	-4.4
CC1CC(C)(C)NC(=S)N1CCCC(=O)NCc1ccccc1 (stereo unspecified)	15.5%	-7.8%	-2.3	?	12.7%	0.1
CCOC(=O)C1CCN(C2=NC(=O)/C(=C/c3ccc(Cl)cc3)S2)CC1	?	-9.6%	-50.4*	1.7%	3.1%	-2.7
c1ccc(-n2cc(CNCCc3cscn3)c(-c3ccc4c(c3)OCO4)n2)cc1	?	23.1µM*	-72.5*	-17.7%	5.3%	-0.2
Cc1cccc(NC(=O)CN2CCN(C(=O)NCc3ccccc3)CC2)c1C	nt	nt	nt	nt	nt	-4.6
CC(C)(C)OC1NS(=O)(=O)OCC1NCOC(Cl)(Cl)Cl (stereo unspecified)	3.26µM*	3.66µM*	-23.4	10µM*	22.4µM*	0.0
COc1ccc(-c2cn3c(n2)sc2cc(C(=O)NCC(C)c4ccccc4)ccc23)cc1 (stereo unspecified)	?	5.8µM*	nt	nt	nt	-0.2
COc1ccc(-c2cnc(N)nc2-c2ccc(OCc3ccccc3)cc2O)cc1	?	?	?	?	-12.7%	8.0
CCN(CC)CCNC(=O)C(Cl)=C1C(Cl)=C(Cl)C(Cl)=C1Cl	?	16.4µM*	-100.3*	nt	nt	-0.7
Cc1ccc(CNc2nc(N)c([N+](=O)[O-])c(Nc3cccc(Cl)c3)n2)cc1	nt	nt	nt	nt	nt	5.7
Cn1cc(/C=C2/SC(=O)N(c3ccccc3)C2=O)c2ccccc21	-6.7%	-27.0%	4.3	4.7%	-2.8%	-3.3
Cc1ccc(Nc2c(-c3ccsc3)nc3c(C)cccn23)cc1	?	?	nt	nt	nt	6.5
Fc1ccc(-c2nnc(Cc3nnc(-c4ccc(F)cc4)o3)o2)cc1	-23.6%	-29.2%	-11.1	5.01µM*	?	-6.5
CC(O)(c1ccccc1)c1nc(-c2ccncc2)cs1 (stereo unspecified)	4.11µM*	?	-0.6	nt	nt	-7.7
COc1cc2nc(CN3CCN(S(=O)(=O)c4ccccc4)CC3)[nH]c(=O)c2cc1OC	3.1%	-3.5%	12.6	nt	nt	-2.2
OCc1cn(-c2ccccc2)nc1-c1ccc2c(c1)OCCO2	?	23.1µM*	-22.6	?	12.0%	-0.2
Cc1nc(Sc2ccccc2)c(C#N)c(C)c1[N+](=O)[O-]	?	16.4µM*	nt	-30.2%	3.9%	-3.2
Cc1ccc(-n2ncc3c(NCc4cccnc4)ncnc32)cc1C	20.6µM*	?	-19.4	-29.2%	?	-1.5
SMILES	TDP1 cell CPT	DT40 TDP1 no CPT	IL-1B inflam inh	RORgamma inh	Gal4-VP16 FLuc	LDHA block
O=[N+]([O-])c1ccc(/C=N/NC(=S)Nc2ccccc2F)o1	-10.0%	?	-0.5	7.08µM*	7.94µM*	-0.5
Cc1cc(Cl)c(O)c(-n2nc3ccccc3n2)c1	20.6µM*	?	2.6	23.6%	-10.9%	-5.6
COc1cc(C(=O)NC(c2ccccc2)c2ccccc2)cc(OC)c1C	-21.5%	?	3.3	-6.0%	-24.5%	3.2
COc1cccc(CNC(=O)CSC2=NC3(CCCCC3)N=C2c2cccs2)c1	nt	nt	nt	nt	nt	8.8
O=Cc1cc2ccccc2nc1SCc1ccc(Cl)c(Cl)c1	1.03µM*	0.92µM*	82.7	2.5%	-7.8%	-7.8
Cn1c(=O)c2cc(NC(=S)NCc3ccccc3F)ccc2n1Cc1cccc(C(F)(F)F)c1	20.6µM*	?	-0.9	nt	nt	-3.6
CC1(C)CC(NCCNC2CC(C)(C)NC(C)(C)C2)CC(C)(C)N1	nt	nt	nt	nt	nt	-7.7
COc1cccc(C(NC(C)=O)c2nc(-c3cccc(C(F)(F)F)c3)cs2)c1 (stereo unspecified)	?	?	-18.2	nt	nt	-4.9
Cn1c(=O)c2cc(NC(=O)NCc3ccc(F)cc3)ccc2n1Cc1cccc(C(F)(F)F)c1	20.6µM*	14.6µM*	-0.9	nt	nt	-2.0
CCCCOc1ccc(S(=O)(=O)Nc2cccc(-c3ccc(N4CCOCC4)nn3)c2)cc1	20.6µM*	?	nt	nt	nt	3.3
O=C(Nc1cccc(Br)c1)C1C2C3CCC(C3)C12 (stereo unspecified)	nt	nt	nt	nt	nt	6.3
COc1cccc(NC(=O)c2oc3ccccc3c2NC(=O)c2ccc(C(F)(F)F)cc2)c1	?	?	nt	nt	nt	-4.5
Cc1cc(-c2ccccc2)cc(-c2ccccc2)n1	nt	nt	nt	nt	nt	3.0
CCCC(=O)N1CCCC1(C)C(=O)Nc1cc(C)ccc1C (stereo unspecified)	1.8%	-0.4%	28.3	nt	nt	-6.0
COc1ccc(-c2cn3nc(N4CCCC(C(=O)NCCC(C)C)C4)sc3n2)cc1 (stereo unspecified)	nt	nt	nt	nt	nt	4.3
Brc1ccccc1OCCCCn1cnc2ccccc21	4.11µM*	10.3µM*	-84.5*	-82.2%	?	-4.5
Cc1ccc(-c2ccsc2C(=O)NCc2ccccn2)cc1	nt	nt	nt	nt	nt	11.8
COc1cc(OC)cc(-c2nnc(Nc3nc4c(F)cccc4s3)o2)c1	20.6µM*	?	33.3	0.708µM*	1.58µM*	-2.1
COC(=O)C1=C(C)NC(=O)CC1C(=O)Nc1ccc(Cl)cc1 (stereo unspecified)	nt	nt	nt	nt	nt	-65.0*
